Test results as given in PubChem BioAssay (Tox21).
“And” between values parts separate entries of the source, which are not always exact repeats. Identical values can stand only once. Inconclusive results are not listed. Entries that show only a call come without a potency. The source holds several records for some structures; these can differ, active in one and inactive in another. The source made the active and inactive calls. Calls come from the whole dose curve.

Experiment: Nuclear factor erythroid 2-related factor 2/antioxidant responsive element (Nrf2/ARE) small molecule agonists: luciferase reporter gene qHTS assay in human keratinocytes (AID 1919969); note: nearly all actives have a fitted effect of over 35% in size
Settings: KeratinoSens HaCaT ARE-luciferase, luminescence, 24 h; series mostly up to 92.4 µM
From the text: National Center for Advancing Translational Sciences [NCATS]
Division of Preclinical Innovation [DPI]
U.S. Environmental Protection Agency [EPA]
National Institutes of Environmental Health Sciences [NIEHS]
National Toxicology Program [NTP]
U.S. Food and Drug Administration [FDA]
Oxidative stress has been implicated in the pathogenesis of a variety of diseases ranging from cancer to neurodegeneration. The antioxidant response element (ARE) signaling pathway plays an important role in the amelioration of oxidative stress. The KeratinoSens (Givaudan, Switzerland) is an in vitro test method which quantifies luciferase induction as a measure of activation of Keap1-Nrf2-antioxidationt/electrophile response element (ARE) dependant pathway in HaCaT human keratinocytes stably transfected with a selectable plasmid. The KeratinoSens assay is a cell-based assay with a reporter cell line to detect potential skin sensitizers by their ability to induce the Nrf2/ARE-response. The activation of the report gene under culture conditions can be detected by ONE-Glo Luciferase Assay System (Promega, Madison, WI). This cell line has been used to screen the Tox21 10K compound library to identify agonists that induce oxidative stress. The cytotoxicity of the Tox21 compound library against the KS-ARE cell line was tested in parallel by measuring the cell viability using CellTiter- Fluor assay system (Promega, Madison, WI) in the same wells.
HaCaT derived cell line KeratinoSens were dispensed at 1,500 cells/5uL/well in 1536-well white wall/solid bottom plates using a Multidrop Combi (ThermoFisher Scientific, Waltham, MA) dispenser. After the assay plates were incubated at 37 C/5% CO2 for 5 h, 23 nL of compounds dissolved in DMSO, positive controls or DMSO only was transferred to the assay plate by a pintool workstation (Kalypsys, San Diego, CA). The plates were incubated at 37 C/5% CO2 for 23 h, followed by addition of 1uL/well of CellTiter-Fluor reagent into the assay plates using a Flying Reagent Dispenser (Aurora Discovery, San Diego, CA) for cell viability readout that measures cytotoxicity. After 1 h incubation at 37 C/5% CO2 the fluorescence intensity was measured using a ViewLux (PerkinElmer, Shelton, CT) plate reader. Then 4uL/well of One-Glo were added using a Flying Reagent Dispenser. After the plates were incubated at room temperature for 30 min, the luminescence intensity in the assay plates was measured using ViewLux plate reader.
Potency is the fitted concentration of half-maximal effect.

| Structure (SMILES) | Potency |
| --- | --- |
| Oc1c(Cl)c(Cl)c(Cl)c(Cl)c1Cl | inactive |
| CCCCOC(=O)c1ccccc1C(=O)OCc1ccccc1 | inactive and 68.6 µM (active) |
| O=S(=O)(c1ccc(Cl)cc1)c1cc(Cl)c(Cl)cc1Cl | 48.5 µM (active) |
| Cc1coc2c1CCC(C)C2 (stereo not given) | inactive |
| CC(C)N1C(=O)c2ccccc2NS1(=O)=O | inactive |
| CCOP(=O)(OCC)Oc1ccc([N+](=O)[O-])cc1 | inactive |
| CC(Cl)(Cl)C(=O)O | inactive |
| Nc1nc(N)nc(Cl)n1 | inactive |
| CCOP(=O)(OCC)SCCSCC | inactive and 68.6 µM (active) |
| CCC1(CC)C(=O)C=CNC1=O | inactive |
| CC1OC(C)OC(C)O1 (stereo not given) | inactive |
| CC(c1ccc(O)cc1)c1ccc(O)cc1 | 64.3 µM (active) and inactive |
| O=c1[nH]c2ccccc2n1C1CCN(CCCC(c2ccc(F)cc2)c2ccc(F)cc2)CC1 | inactive |
| CCOP(=S)(OCC)SCSc1cc(Cl)ccc1Cl | inactive |
| Brc1ccc(Br)cc1 | inactive |
| CC(C)c1ccc(NC(=O)N(C)C)cc1 | inactive |
| CC(C)(C)C(=O)CCl | inactive |
| O=NN1CCCCC1 | inactive |
| O=NN1CCCCCCC1 | inactive |
| CCC(C)n1c(=O)[nH]c(C)c(Br)c1=O (stereo not given) | inactive |

| Structure (SMILES) | Potency |
| --- | --- |
| CNC(=O)N(C)c1nnc(C(C)(C)C)s1 | inactive |
| C=CCBr | inactive |
| c1cc2c(c(N3CCNCC3)c1)OCCO2 | inactive |
| CCSC(=O)N1CCCCCC1 | 37.5 µM (active) and inactive |
| CC(=[OH+])/C=C(/C)[O-].CC(=[OH+])/C=C(\C)[O-].CC(=[OH+])/C=C(\C)[O-].[Al] | inactive |
| CCCCCCCCCCCC(=O)O | inactive |
| O=C(O)C(Cl)Br (stereo not given) | inactive |
| O=C(O)CF | inactive |
| CC(C)C1(C)N=C(c2ncccc2C(=O)O)NC1=O (stereo not given) | inactive |
| [O]=[Cr][O][Cr]=[O] | inactive |
| CC(C)(C)C(=O)Cl | inactive |
| CC(Cl)CCl (stereo not given) | inactive |
| CN(C)CCc1ccc(O)cc1 | inactive |
| CCCCC(C#N)(Cn1cncn1)c1ccc(Cl)cc1 (stereo not given) | inactive |
| Nc1ccncc1 | inactive |
| CCC(C)(CC)c1cc(NC(=O)c2c(OC)cccc2OC)on1 | inactive |
| Nc1ccc(-c2ccc(N)c(N)c2)cc1N | inactive and 68.6 µM (active) |
| Cl/C=C\C[N+]12CN3CN(CN(C3)C1)C2 | 68.6 µM (active) |
| CN(C)C(=O)Cl | inactive |
| CNC | inactive |
